High-throughput results deposited in PubChem by National Center for Advancing Translational Sciences (NCATS).
L3MBTL1 inh – inhibitors of human L3MBTL1; Q9Y468; AlphaScreen L3MBTL1–H3K9me1 peptide binding; Potency, µM (doses to about 57.1 µM), most hits filed as inhibitors; actives 0.66% (n = 230,000); further: nearly all actives have a fitted effect of over 60% in size
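Read-out is AlphaScreen signal from streptavidin donor and nickel chelate acceptor beads (10 ug/mL final each) bridging L3MBTL1 (50 nM) and biotinylated K9-monomethylated H3(1-15) peptide (75 nM), after 30 min compound exposure at room temperature.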
JMJD2A Tudor inh – inhibitors of human JMJD2A Tudor domain; actives 4.4% (n = 390,000); O75164; AlphaScreen JMJD2A-Tudor / H3K4me3 peptide binding; Potency, µM (series often up to 114 µM), hits mostly inhibitors; further: nearly all actives have a fitted effect of over 50% in size
Target sequence (O75164 whole entry, looked up, the tested form may be a part): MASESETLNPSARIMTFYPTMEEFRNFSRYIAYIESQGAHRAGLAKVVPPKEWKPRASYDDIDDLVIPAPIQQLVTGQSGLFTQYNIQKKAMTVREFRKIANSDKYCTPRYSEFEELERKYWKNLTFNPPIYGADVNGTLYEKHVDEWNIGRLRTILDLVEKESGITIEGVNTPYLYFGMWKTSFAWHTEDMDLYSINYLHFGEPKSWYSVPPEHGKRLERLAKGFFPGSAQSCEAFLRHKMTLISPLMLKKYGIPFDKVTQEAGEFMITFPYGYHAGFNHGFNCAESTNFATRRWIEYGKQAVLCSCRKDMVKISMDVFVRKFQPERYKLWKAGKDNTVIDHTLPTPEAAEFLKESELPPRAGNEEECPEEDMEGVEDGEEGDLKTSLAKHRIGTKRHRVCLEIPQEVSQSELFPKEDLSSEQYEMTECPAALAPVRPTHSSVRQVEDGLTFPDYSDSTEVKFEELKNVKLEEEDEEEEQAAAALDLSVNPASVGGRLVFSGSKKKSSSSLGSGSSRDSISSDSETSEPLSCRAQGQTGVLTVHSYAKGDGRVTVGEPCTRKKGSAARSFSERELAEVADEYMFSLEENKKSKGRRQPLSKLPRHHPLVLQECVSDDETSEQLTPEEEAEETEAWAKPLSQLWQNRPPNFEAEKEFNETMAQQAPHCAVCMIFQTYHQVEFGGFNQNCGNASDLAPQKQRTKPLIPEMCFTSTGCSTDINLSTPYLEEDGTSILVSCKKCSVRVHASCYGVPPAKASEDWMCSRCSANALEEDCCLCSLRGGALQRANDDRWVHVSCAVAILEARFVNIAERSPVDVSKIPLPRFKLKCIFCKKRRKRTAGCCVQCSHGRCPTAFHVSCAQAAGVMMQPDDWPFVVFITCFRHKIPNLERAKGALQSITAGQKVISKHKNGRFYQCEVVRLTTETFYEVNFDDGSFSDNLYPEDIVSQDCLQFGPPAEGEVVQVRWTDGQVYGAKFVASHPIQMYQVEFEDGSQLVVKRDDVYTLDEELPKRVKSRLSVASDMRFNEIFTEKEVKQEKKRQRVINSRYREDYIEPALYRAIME
BAZ2B block – blocks human BAZ2B; Potency, µM (doses to about 114 µM), hits mostly inhibitors; Q9UIF8; AlphaScreen BAZ2B-H3K14Ac peptide displacement; actives 4.4% (n = 360,000); further: nearly all actives have a fitted effect of over 60% in size
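AlphaScreen displacement: compounds (up to 110uM) incubated 30 min at room temperature with a preformed 50 nM BAZ2B/50 nM biotinylated H3K14Ac peptide complex in PBS pH 7.4 with Tween-20. Donor and acceptor beads at 10 ug/mL final added, 20 min light-protected before reading.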
Sfp PPTase inh – inhibitors of Bacillus subtilis Sfp phosphopantetheinyl transferase | Q9F4F7 | Biochemical Sfp PPTase activity, qHTS | Potency, µM, usual class: inhibitors | actives 3.5% (n = 310,000);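 further: the enzyme is Sfp with the accession as filed and its product quenches rhodamine fluorescence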
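Buffer: 50 mM Hepes-Na pH 7.6, 10 mM MgCl2, 0.01% Nonidet P-40, 0.01% BSA. Enzyme 15 nM, pre-exposed to compound 15 min; substrates then added and fluorescence change tracked over 30 min.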
HP1b binding inh – blocks HP1-beta chromodomain binding to methylated histone tails; actives 0.56% (n = 390,000); AID 540317; Potency, µM (highest dose often 114 µM), most hits filed as inhibitors; AlphaScreen HP1-beta / biotin-H3K9me3 peptide binding; further: nearly all actives have a fitted effect of over 70% in size
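AlphaScreen: HP1-beta (50 nM) preformed 30 min with biotin-H3(1-18)K9me3 peptide (50 nM) in PBS pH 7.4, 0.01% Tween-20. Compound added for 30 min at RT, then streptavidin donor/nickel chelate acceptor beads (10 ug/mL) for 30 min.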
G9a block – G9a (human) methyltransferase inhibition; G9a H3K9 monomethylation, AlphaScreen, 2 h; Potency, µM (highest dose often 102 µM), hits mostly inhibitors; actives 8.8% (n = 350,000); further: nearly all actives have a fitted effect of over 75% in size
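Enzyme 20 nM + cpd, 15 min RT; add b-H3K9 pep 500 nM / SAM 20 uM; 2 h RT; anti-H3K9me1 Ab 0.5 ug/mL + SA donor / anti-rabbit acceptor beads 20 ug/mL each, 10 min; AlphaScreen read.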
Hits are given with their value; ! = repeats disagree; [ ] = dose if it differs, or a comment. A selection: hits, their analogues and other compounds. The true share with any hit is near 12%. The call rests on the fitted dose curve; in most records, active means well fitted curve in the direction sought with a large enough effect; inconclusive means small, poorly fitted or top-dose-only effect, or another doubt; inactive means no such curve, though single readings can be large; an effect the other way counts as inactive or inconclusive.

`CCOC(=O)CON1C(=O)C(=O)N(OCC(=O)OCC)[C@H]2CCCC[C@H]21` gave JMJD2A Tudor inh inactive, BAZ2B block inactive, Sfp PPTase inh inactive, HP1b binding inh inactive and G9a block inconclusive.
Screening O=C(Nc1cccc(S(=O)(=O)NC2=NCCC2)c1)c1cc(Cl)ccc1[N+](=O)[O-] returned L3MBTL1 inh inactive, JMJD2A Tudor inh inactive, BAZ2B block inactive, HP1b binding inh inactive and G9a block 50µM.
Screening Cc1ccc2oc(C(=O)N(C)Cc3ccc(C)o3)c(C)c2c1 returned JMJD2A Tudor inh inconclusive, BAZ2B block inactive, Sfp PPTase inh 10µM, HP1b binding inh inactive and G9a block 8.91µM.
CC1CCCC(C)N1C(=O)CNCc1ccc2c(c1)OCO2 (centres undefined) was read as L3MBTL1 inh inactive, JMJD2A Tudor inh 50µM, BAZ2B block inconclusive, Sfp PPTase inh inactive, HP1b binding inh inactive and G9a block 50µM.
CN(C)CCN(C(=O)c1ccc(Br)s1)c1nc2cc3c(cc2s1)OCCO3 was read as JMJD2A Tudor inh inactive, Sfp PPTase inh 56µM, HP1b binding inh inactive and G9a block inconclusive.
Cc1cc(C)nc(NS(=O)(=O)c2ccc(NC(=O)Cn3c(=O)oc4ccccc43)cc2)n1 was read as JMJD2A Tudor inh inactive, BAZ2B block inactive, Sfp PPTase inh inactive, HP1b binding inh inactive and G9a block 79.4µM.
For S=c1[nH]c(-c2ccccc2)cs1 the results were L3MBTL1 inh inactive, JMJD2A Tudor inh 22µM, BAZ2B block 40µM, Sfp PPTase inh 79µM, HP1b binding inh inconclusive and G9a block 1.4µM.
`CC1CCN(S(=O)(=O)c2cc(C(=O)Nc3ccc(Br)cc3F)n(C)c2)CC1` gave JMJD2A Tudor inh inactive, BAZ2B block inactive, HP1b binding inh inactive and G9a block inactive.
CCN1C(=NCCCCO)N[C@@H](c2ccccc2)C(C(=O)OC)=C1C was read as BAZ2B block inactive, Sfp PPTase inh inactive and G9a block inactive[12.7 µM].
For CCOc1ccc(NC(=O)CN(C)C(=O)c2ccc(NC3CC3)c([N+](=O)[O-])c2)cc1OCC the results were L3MBTL1 inh inactive, JMJD2A Tudor inh inactive, BAZ2B block inactive, HP1b binding inh inactive and G9a block inconclusive.
`Cc1ccccc1CNC(=O)c1ccc(Cn2c(SCc3ccccc3)nc3cccnc32)cc1` gave JMJD2A Tudor inh inactive, BAZ2B block inactive, HP1b binding inh inactive and G9a block inactive.
Screening O=S(=O)(c1ccccc1)N1CCC2(CC1)CN(Cc1ccccc1)C2 returned Sfp PPTase inh inactive and G9a block inactive[12.7 µM].
For O=C(N/N=C\c1c(O)ccc2ccccc12)c1cncc(Br)c1 the results were L3MBTL1 inh inactive, JMJD2A Tudor inh 56µM, BAZ2B block 35µM, Sfp PPTase inh inactive, HP1b binding inh inactive and G9a block inactive.
`O=[N+]([O-])c1ccc(O)c(C=Nc2ccc3c(c2)OCO3)c1` gave L3MBTL1 inh inactive, JMJD2A Tudor inh inactive, BAZ2B block inactive, Sfp PPTase inh inactive and HP1b binding inh inactive.
CN(C)c1ccc(NC(=O)CC(NCc2ccccn2)C(=O)O)cc1 (centres undefined) was read as L3MBTL1 inh 13µM, JMJD2A Tudor inh 18µM, BAZ2B block 5.6µM, Sfp PPTase inh inactive, HP1b binding inh inactive and G9a block inactive.
O=C(Nc1nc(-c2ccccn2)cs1)c1ccc2c(c1)OCCO2 was read as L3MBTL1 inh inactive, JMJD2A Tudor inh 56µM, BAZ2B block 22µM, Sfp PPTase inh inactive, HP1b binding inh inactive and G9a block inactive.
`Clc1ccc(CSc2nccn2Cc2ccccc2)cc1` gave L3MBTL1 inh inactive, JMJD2A Tudor inh 3.16µM, BAZ2B block inconclusive, Sfp PPTase inh inactive, HP1b binding inh inactive and G9a block inactive[0.501 µM].
Screening COC1=C(Nc2ccc(O)cc2)C(=O)c2ccccc2C1=O returned L3MBTL1 inh inconclusive, JMJD2A Tudor inh 45µM, BAZ2B block 40µM, Sfp PPTase inh inconclusive, HP1b binding inh 50µM and G9a block 28µM.
COc1cccc(C2c3c(oc4ccc(F)cc4c3=O)C(=O)N2CCN2CCOCC2)c1OC (centres undefined) was read as L3MBTL1 inh inactive, JMJD2A Tudor inh inactive, BAZ2B block inactive, Sfp PPTase inh inactive, HP1b binding inh inactive and G9a block inactive.
